Measured values from PubChem BioAssay (NCI).
About 83,000 compounds went through this panel and 20% of them were active in at least one assay; those are over-represented in the sample as a whole.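 Method: cells in 96-well plates; compound added at one concentration; 48 h incubation; percent growth measured; values under 10 scored active.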

Key:
Assay in all cases: NCI-60 one-dose screen, 48 h (100 = growth as untreated, 0 = no growth, -100 = all killed)
Settings in all cases: 10 µM unless noted
SR leukemia = system: SR leukemia
RPMI-8226 leukemia = system: RPMI-8226 leukemia
OVCAR-8 ovarian = system: OVCAR-8 ovarian
OVCAR-5 ovarian = system: OVCAR-5 ovarian
OVCAR-4 ovarian = system: OVCAR-4 ovarian
SK-OV-3 ovarian = system: SK-OV-3 ovarian
IGROV1 ovarian = system: IGROV1 ovarian
OVCAR-3 ovarian = system: OVCAR-3 ovarian
HS 578T breast = system: HS 578T breast
NCI/ADR-RES ovarian = system: NCI/ADR-RES ovarian
T-47D breast = system: T-47D breast
BT-549 breast = system: BT-549 breast
MDA-MB-435 melanoma = system: MDA-MB-435 melanoma
SW-620 colon = system: SW-620 colon
MCF7 breast = system: MCF7 breast
HCT-116 colon = system: HCT-116 colon
HCC-2998 colon = system: HCC-2998 colon
KM12 colon = system: KM12 colon

Measured: growth

CC(=O)n1nc(C(=O)OC(C)(C)c2ccccc2)c2ccccc21
inactive: SR leukemia 95.3% | RPMI-8226 leukemia 102% | OVCAR-8 ovarian 95.4% | OVCAR-5 ovarian 80.7% | OVCAR-4 ovarian 93% | SK-OV-3 ovarian 88.2% | IGROV1 ovarian 96.7% | OVCAR-3 ovarian 101% | HS 578T breast 100% | NCI/ADR-RES ovarian 89.5% | T-47D breast 86.3% | BT-549 breast 99.6% | MDA-MB-435 melanoma 92.1% | SW-620 colon 103% | MCF7 breast 94% | HCT-116 colon 94.8% | HCC-2998 colon 98.2% | KM12 colon 94.7%

CCOC(=O)C1=C(c2ccccc2)N=C2SC=C(c3ccc(Cl)cc3)N2C1c1ccc(Cl)cc1 (centres undefined)
inactive: SR leukemia 75.7% | RPMI-8226 leukemia 65.9% | OVCAR-8 ovarian 78.6% | OVCAR-5 ovarian 96.9% | OVCAR-4 ovarian 48.7% | SK-OV-3 ovarian 86.5% | IGROV1 ovarian 72.3% | OVCAR-3 ovarian 65.8% | HS 578T breast 85.2% | NCI/ADR-RES ovarian 92.3% | T-47D breast 52.4% | BT-549 breast 87.5% | MDA-MB-435 melanoma 93.2% | SW-620 colon 81.8% | MCF7 breast 69.5% | HCT-116 colon 63% | HCC-2998 colon 86.2% | KM12 colon 72.5%

CC(C)=CCC[C@](C)(O)[C@H]1CC[C@]2(C)[C@@H]1CC[C@@H]1[C@@]3(C)C/C(=C/c4ccco4)C(=O)C(C)(C)[C@@H]3CC[C@]12C
inactive: SR leukemia 113% | RPMI-8226 leukemia 101% | OVCAR-8 ovarian 104% | OVCAR-5 ovarian 102% | OVCAR-4 ovarian 106% | SK-OV-3 ovarian 109% | IGROV1 ovarian 107% | OVCAR-3 ovarian 103% | HS 578T breast 94.5% | NCI/ADR-RES ovarian 104% | T-47D breast 97.8% | BT-549 breast 98.1% | MDA-MB-435 melanoma 97.4% | SW-620 colon 99.1% | MCF7 breast 97.2% | HCT-116 colon 97.4% | HCC-2998 colon 105% | KM12 colon 106%
